Several values for one entry are separate records, joined by “and”; a condition that tells them apart may be missing. Equal entries are not always repeated. Whole data set: some 5,300 compounds, median “PER2::LUC luminescence relative to vehicle control” near 0.96, cut for the highest 2% near 1.3. The sample holds the highest values, similar compounds and a random draw of the others, so the mix is not that of the screen.
Test system: mPer2Luc MEF
Experiment: PER2::LUC luminescence relative to vehicle control (fold of vehicle); higher = higher PER2::LUC reporter signal
Details: 10 µM
Procedure, shortened: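 In 384-well plates, ~3000 mPer2Luc reporter mouse embryonic fibroblasts per well were cultured in DMEM with 10% FBS at 37 °C and 5% CO2 for 48 h before compounds from commercial libraries were added at 10 μM. ONE-Glo luciferase readings were taken 24 h and 30 h after treatment. Each value is PER2::LUC luminescence given as fold of vehicle control.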

| Compound | PER2::LUC luminescence (time after treatment 24 h) | PER2::LUC luminescence (time after treatment 30 h) |
| --- | --- | --- |
| CC(=O)CC(=O)Nc1ccc(Cl)c(C(F)(F)F)c1 | 1.35 | 1.37 |
| CC1(C)C2CCC1(C(=O)O)C(=O)C2 (configuration not stated) | 0.998 | 0.954 |
| O=C(/C=C/c1ccc(O)cc1)CC(=O)/C=C/c1ccc(O)cc1 | 1.1 | 1.07 |
| O=C(O)c1ccccc1Nc1ccccc1 | 1.02 | 0.974 |
| CCCNC(C)(C)COC(=O)c1ccccc1 | 0.894 | 0.968 |
| CCOC(=O)[N-]c1c[n+](N2CCOCC2)no1 | 1.09 | 1.74 |
| COc1ccc(-c2cc(=O)c3c(O)cc(O)cc3o2)cc1O | 0.933 | 1.03 |
| O=C(O)c1cccc(CN2C(=O)/C(=C(\c3ccccc3)c3ccc(Cl)cc3)c3ccccc32)c1 | 1.09 | 1.03 |
| CCCCCCCCOC(=O)C=Cc1ccc(OC)cc1 | 1.04 | 1.09 |
| COc1ccc2c(c1)OCc1c-2oc2cc(OC)ccc12 | 1.52 | 1.8 |
| COc1ccc(/C=C/C(=O)Nc2ccccc2C(=O)O)cc1OC | 0.844 and 0.327 | – |
| CC1(C)S[C@@H]2[C@H](NC(=O)[C@H](N)c3ccccc3)C(=O)N2[C@H]1C(=O)O | 1.04 and 0.885 | 0.911 and 0.808 |
| CC(=O)OC[C@@]1(O)C[C@@]23CC[C@@H]4c5ccoc5C=C[C@@]4(C)[C@@H]2CC[C@@H]1C3 | 1.02 | 0.958 |
| C/C(O)=C(\C#N)C(=O)Nc1ccc(C(F)(F)F)cc1 | 1.32 and 1.08 | 1.56 and 1.07 |
| CC(=O)O[C@H](CC(=O)O)C[N+](C)(C)C | 1.03 | 0.967 |
| FC(F)(F)c1ccc(Nc2nc(-c3c(C(F)(F)F)nc4ccccn34)cs2)cc1 | 0.269 | 0.305 |
| COc1cccc(CNC(=O)Nc2nc(-c3ccncc3)cs2)c1 | 0.558 | 0.601 |
| OC[C@H]1O[C@@H](O[C@H]2[C@H](O)[C@@H](O)C(O)O[C@@H]2CO)[C@H](O)[C@@H](O)[C@H]1O (some centres not stated) | 1.03 | 1.06 |
| O=C1NC(=O)/C(=C/c2cccc(C(F)(F)F)c2)S1 | 1.02 | 1.06 |
| Cc1occc1C(=O)n1ccnc1 | 0.986 | 0.971 |
| C=CC(=O)c1ccc(CCCCCC)cc1 | 1.02 | 0.845 |
| COc1ccc(-c2cc(=O)c3c(O)cc(O)cc3o2)cc1 | 1.41 | 1.56 |

| Compound | PER2::LUC luminescence (time after treatment 24 h) | PER2::LUC luminescence (time after treatment 30 h) |
| --- | --- | --- |
| COc1c(O)c2c(=O)cc(OC)c3c4c(OC)cc(=O)c5c(O)c(OC)c6c(c(c1CC(C)=C6C(C)=O)c23)c54 | 0.779 | 0.948 |
| C[N+](C)(C)C[C@H](O)CC(=O)O | 0.959 | 0.919 |
| CC(C)[C@H](NC(=O)CCCCCN1C(=O)C=CC1=O)C(=O)N[C@@H](CCCNC(N)=O)C(=O)Nc1ccc(COC(=O)Oc2ccc([N+](=O)[O-])cc2)cc1 | 0.958 | 1.07 |
| O=c1[nH]c(C2CCCN2)nc2c1oc1ccc(Cl)cc12 (configuration not stated) | 1.22 | 1.29 |
| N=C(N/N=C/c1ccc(Cl)cc1)N/N=C/c1ccc(Cl)cc1 | 0.996 | 0.988 |
| COc1ccc2ccc(=O)oc2c1 | 1 | 1.01 |
| O=C(NCCN1CCOCC1)c1ccc(Cl)cc1 | 1.09 and 1.08 | 0.965 and 1.2 |
| COc1cccc(C(=O)NCCN2CCN(c3ccc(Cl)cc3)CC2)c1 | 0.833 | 0.96 |
| Nc1ccc(-c2nc3ccc(-c4nc5ccc(N)cc5[nH]4)cc3[nH]2)cc1 | 0.876 | 0.866 |
| CS(=O)(=O)c1ccc(C(=O)Nc2ccc(Cl)c(-c3ccccn3)c2)c(Cl)c1 | 1.17 | 1.14 |
| c1ccc2[nH]c(-c3cscn3)nc2c1 | 1.41 | 1.35 |
| CCOC(=O)c1cc(OC)c(OC)cc1NC(=O)c1cc(OC)c(OC)c(OC)c1 | 1.08 | 1.16 |
| Cc1cc(NC(=O)Nc2ccc3c(ccn3C)c2)sn1 | 1.59 | 1.52 |
| CN(c1nccc(=O)[nH]1)C1CCN(c2nc3ccccc3n2Cc2ccc(F)cc2)CC1 | 1.07 | 1.45 |
| Cc1onc(-c2ccccc2)c1C(=O)N1CCN(c2ccc([N+](=O)[O-])cc2Cl)CC1 | 0.896 | 1.04 |
| CO/N=C(\C(=O)N[C@@H]1C(=O)N2C(C(=O)[O-])=C(C[n+]3ccc(N)n3CCO)CS[C@H]12)c1csc(N)n1 | 1.12 | 1.1 |
| COc1ccc(-c2coc3cc(O)ccc3c2=O)cc1 | 1.77 | 1.97 |
| COc1ccc2c(=O)c(CC(=O)O)coc2c1 | 0.908 | 0.978 |
| CC(=O)Nc1ncc([N+](=O)[O-])s1 | 1.33 and 1.09 | 0.865 and 1.09 |
| CC1(C)CCC(C)(C)c2cc(NC(=O)c3ccc(C(=O)O)cc3)ccc21 | 1.77 | 1.63 |
| COc1cc(N2CCOCC2)ccc1NC(=O)c1csc(-c2cccnc2)n1 | 0.906 | 1.02 |
| Cc1cc(Br)c(O)c2ncccc12 | 1.19 | 0.958 |

Source: the supplement of paper PMC9334596
